# “And” between values parts separate entries of the source, which are not always exact repeats. Equal entries are not always repeated.
# System: HL-1
# Test: protection of cardiomyocytes from stress damage, SAR follow-up, cell-based, panel, H9c2 and HL-1, ATP luminescence, set 2 (AID 651871);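 also: cells exposed to stressor for 2 h before ATP readout; reference of the scale not given here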
# Settings: H9c2/HL-1 cardiomyocytes, 2-deoxyglucose stress, with 2-deoxyglucose; run 1, at 79 µM (top of the series)
row,Structure (SMILES),activity (protection/inhibition)
1,COc1ccc2c(c1OC)C(=O)N1c3ccccc3C(=O)N(Cc3cccc(Cl)c3Cl)C21 (stereo not drawn),41.2% and 40.9% and -9.68%
2,COc1ccc2nc(-c3cc(OC)c(OC)c(OC)c3)cc(C(=O)NCC(=O)Nc3ccc(C(C)=O)cc3)c2c1,115%
3,CCOC(=O)c1cccc(NC(=O)CNC(=O)c2cc(-c3cc(OC)c(OC)c(OC)c3)nc3ccccc23)c1,101%

# Source: PubChem BioAssay AID651871 (Sanford-Burnham Center for Chemical Genomics, 2012)
